Screening results deposited in PubChem BioAssay by National Center for Advancing Translational Sciences (NCATS).
Rows were chosen to be rich in hits. Some 19% of all compounds tested hit in one or more screens of this group.
ELG1 DNA repair: blocks ELG1-dependent DNA repair in HEK293T cells. 330,000 compounds, 2.3% hits. HEK293T ELG1-luciferase reporter, luminescence, 16 h; DNA damage induced by 5-fluorouridine. Potency, µM (highest dose often 46.1 µM), without a hit: top-dose activity change, negative = inhibition, most hits filed as inhibitors; also: potency is read from the fitted curve at half-maximal effect; nearly all actives have a fitted effect of over 55% in size
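In this reporter screen, reduction of luminescence relative to DMSO vehicle indicated activity. Compounds and 5-fluorouridine were added together to 2,000 cells per well, incubated for 16 hr at 37 °C, then developed with ONE-Glo.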
HT1080NT lethal: kills 2HG-producing HT-1080-NT fibrosarcoma cells; 360,000 compounds, 1.6% hits; AID 686970; HT-1080-NT fibrosarcoma viability, CellTiter-Glo ATP luminescence, 48 h; Potency, µM (titrated, usually from 46.1 µM), without a hit: at the top dose activity, negative = less viability, actives largely listed as cytotoxic;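 also: NT is the 2HG producing partner of a matched IDH1 knockdown line; potency is read from the fitted curve at half-maximal effect; 0% = DMSO-treated cells and -100% = media-only wells without cells; nearly all actives have a fitted effect of over 55% in size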
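A 48-hour cytotoxicity screen used HT-1080-NT cells plated 2 hours before compound delivery. ATP-based CellTiter-Glo luminescence measured viability, normalized to DMSO and no-cell controls.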
HT1080 IDH1KD tx: HT-1080 IDH1 knockdown cell toxicity (counter line). HT-1080 IDH1 knockdown viability, ATP luminescence, 48 h. Potency, µM (doses to about 46.1 µM), inactives show top-dose activity, negative = toxicity, actives largely listed as cytotoxic. 360,000 compounds, 2% hits;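 also: potency is read from the fitted curve at half-maximal effect; 0% = DMSO wells and -100% = cell-free medium wells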
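After a 2 h attachment period, IDH1KD HT-1080 cells took pin-transferred compound for 48 h at 37 °C; ATP-based luminescence after 10 min room-temperature reagent incubation reported viability.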
DT40 TDP1 CPT: growth inhibition of DT40 Tdp1-/-;hTDP1 cells with camptothecin (screen for TDP1 inhibitors); Potency, µM (titrated, usually from 46.2 µM), for the others: top-dose activity change, negative = growth inhibition, actives largely listed as inhibitors; chicken DT40 Tdp1-/-;hTDP1 cells + 20 nM CPT, ATP luminescence, 48 h; 420,000 compounds, 12% hits; AID 686979; also: potency is read from the fitted curve at half-maximal effect; nearly all actives have a fitted effect of over 55% in size
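Chicken DT40 Tdp1-/- cells complemented with human TDP1, 400 cells/well, exposed to compounds plus 20 nM camptothecin for at least 48 h at 37 C; viability read as ATP content by CellTiter-Glo luminescence.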
IL-1B inflam inh: blocks inflammasome-driven IL-1 beta release; 360,000 compounds, 4.7% hits; activity change, % at 57.5 µM; THP-1 LPS/ATP IL-1B secretion, AlphaLISA, 16 h; stronger effect = lower value; in the data active = activity change below about -50%; inconclusive = mostly about -30% to -49%
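Secreted IL-1B measured by AlphaLISA bead assay after 16 h compound exposure of THP-1 cells; compounds (final up to 57.5 uM) added 1 h before LPS (250 ng/mL) and ATP (1.25 mM) stimulation; lower signal means less secretion.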
TDP1 cell noCPT: qHTS for Inhibitors of human tyrosyl-DNA phosphodiesterase 1 (TDP1): qHTS in cells in absence of CPT. DT40 Tdp1-/- hTDP1 cells, no CPT, ATP luminescence, 48 h. Potency, µM (titrated, usually from 46.2 µM), for inactives: top-dose activity change, negative = growth inhibition, actives largely listed as inhibitors. 420,000 compounds, 15% hits; also: potency is read from the fitted curve at half-maximal effect; nearly all actives have a fitted effect of over 55% in size
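No-CPT arm: Tdp1-/-;hTDP1 DT40 cells (400/well) plus compounds, incubated ≥48 hr at 37 °C. Readout CellTiter-Glo luminescence.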
* = called active by the depositor. Unless noted, calls follow the shape of the dose curve; as a rule, active = well fitted curve in the direction sought with a large enough effect; inconclusive = small, poorly fitted or top-dose-only effect, or another doubt; inactive = no such curve, though single readings can be large; an effect the other way counts as inactive or inconclusive. Unless noted, % is scaled to controls: 0 for no effect and ±100 for the full control effect.

Results for O=C(c1ccc(Cl)c(S(=O)(=O)N2CCc3ccccc3C2)c1)N1CCN(c2ccccc2)CC1 ?
ELG1 DNA repair: inconclusive; HT1080NT lethal: -13%; HT1080 IDH1KD tx: -15%; DT40 TDP1 CPT: 3.7µM*; IL-1B inflam inh: -11; TDP1 cell noCPT: inconclusive

Results for Cc1ccc(C(=O)C(C)OC(=O)c2n[nH]c(=O)c3ccccc23)cc1 (stereo unspecified) ?
ELG1 DNA repair: 3%; HT1080NT lethal: inconclusive; HT1080 IDH1KD tx: 19%; DT40 TDP1 CPT: -27%; IL-1B inflam inh: 0; TDP1 cell noCPT: -6%

Results for CCN(c1ccccc1)S(=O)(=O)c1c(-c2ccc(C)cc2)csc1C(=O)OC ?
DT40 TDP1 CPT: 18µM*; TDP1 cell noCPT: 15µM*

What do the screens show for `CC(=O)Cc1nsc(NC(=O)c2ccc(F)cc2)n1`?
ELG1 DNA repair: inconclusive; HT1080NT lethal: -1%; HT1080 IDH1KD tx: -4%; DT40 TDP1 CPT: -16%; IL-1B inflam inh: 0; TDP1 cell noCPT: 0%

Results for COc1ccc(C)cc1Nc1nc(N)c2ccccc2n1 ?
ELG1 DNA repair: 10%; HT1080NT lethal: inconclusive; HT1080 IDH1KD tx: inconclusive; DT40 TDP1 CPT: inconclusive; IL-1B inflam inh: -93*; TDP1 cell noCPT: inconclusive

What do the screens show for `COc1ccc(CC(=O)N2CCC(CCC(=O)Nc3ccccc3)CC2)cc1`?
ELG1 DNA repair: 8%; HT1080NT lethal: 0%; HT1080 IDH1KD tx: -16%; DT40 TDP1 CPT: -23%; IL-1B inflam inh: 0; TDP1 cell noCPT: inconclusive

How did COc1cc(C(=O)Nc2ccc3c(c2)N(C(=O)CCN(C)C)c2ccccc2CC3)cc(OC)c1OC do in these assays?
ELG1 DNA repair: inconclusive; HT1080NT lethal: inconclusive; HT1080 IDH1KD tx: inconclusive; DT40 TDP1 CPT: -1%; IL-1B inflam inh: -60*; TDP1 cell noCPT: -1%

How did N#Cc1ccc(C(=O)OCC(=O)Nc2ccc(S(N)(=O)=O)cc2)cc1 do in these assays?
ELG1 DNA repair: 3%; HT1080NT lethal: 26%; HT1080 IDH1KD tx: 13%; DT40 TDP1 CPT: -6%; IL-1B inflam inh: 18; TDP1 cell noCPT: -2%

What do the screens show for `CC(C)NC(=S)N1CCN(c2ncccn2)CC1`?
ELG1 DNA repair: inconclusive; HT1080NT lethal: -4%; HT1080 IDH1KD tx: -7%; DT40 TDP1 CPT: -6%; IL-1B inflam inh: 7; TDP1 cell noCPT: -6%

What do the screens show for `OC1OC[C@@H](O)[C@H](O)[C@H]1O` (stereo partly specified)?
ELG1 DNA repair: 13%

How did Cc1cc(Cl)ccc1OCCCC(=O)NNC(=O)c1ccncc1 do in these assays?
ELG1 DNA repair: 21%; HT1080NT lethal: -1%; HT1080 IDH1KD tx: -11%; DT40 TDP1 CPT: -5%; IL-1B inflam inh: -15; TDP1 cell noCPT: 3%

Results for Cc1nn(-c2ccccc2)nc1C(=O)Nc1ccc2[nH]ncc2c1 ?
ELG1 DNA repair: -16%; HT1080NT lethal: -2%; HT1080 IDH1KD tx: 1%; DT40 TDP1 CPT: -26%; IL-1B inflam inh: -14; TDP1 cell noCPT: 21µM*

Results for CC(C)Cc1ccc([C@@H](C)C(=O)NS(C)(=O)=O)cc1 ?
DT40 TDP1 CPT: -3%; TDP1 cell noCPT: inconclusive

Results for COCc1c(C(=O)NCCc2ccc(OC(F)F)cc2)oc2ccccc12 ?
ELG1 DNA repair: 0%; HT1080NT lethal: -5%; HT1080 IDH1KD tx: -1%; DT40 TDP1 CPT: 13µM*; IL-1B inflam inh: -8; TDP1 cell noCPT: 12µM*

Results for Cc1c(Cl)cccc1NC(=S)NN ?
ELG1 DNA repair: 3%; HT1080NT lethal: -2%; HT1080 IDH1KD tx: 3%; DT40 TDP1 CPT: inconclusive; IL-1B inflam inh: -6; TDP1 cell noCPT: inconclusive

Results for C(COC1CC2CC1C1C2CC2OC21)OC1CC2CC1C1C2CC2OC21 (stereo unspecified) ?
HT1080NT lethal: -7%; HT1080 IDH1KD tx: -7%; DT40 TDP1 CPT: inconclusive; IL-1B inflam inh: 7; TDP1 cell noCPT: -22%

How did CCOC(=O)N1CCN(S(=O)(=O)c2ccc3c(c2)SCC(=O)N3)CC1 do in these assays?
ELG1 DNA repair: 21µM*; HT1080NT lethal: -11%; HT1080 IDH1KD tx: -7%; DT40 TDP1 CPT: inconclusive; IL-1B inflam inh: 12; TDP1 cell noCPT: inconclusive

What do the screens show for `CC(C)(CN1CCC(Cc2ccccc2)CC1)NS(=O)(=O)c1ccccc1`?
ELG1 DNA repair: inconclusive; HT1080NT lethal: -3%; HT1080 IDH1KD tx: -2%; DT40 TDP1 CPT: 21µM*; IL-1B inflam inh: inconclusive; TDP1 cell noCPT: inconclusive

How did O=C(NCCc1c[nH]c2ccccc12)c1[nH]c(C(F)(F)F)nc1-c1ccccc1 do in these assays?
HT1080NT lethal: -4%; HT1080 IDH1KD tx: -6%; DT40 TDP1 CPT: inconclusive; IL-1B inflam inh: 36; TDP1 cell noCPT: inconclusive

How did CC(=O)N(Cc1ccccc1)c1nc(-c2ccccc2)cs1 do in these assays?
ELG1 DNA repair: -2%; HT1080NT lethal: -1%; HT1080 IDH1KD tx: -9%; DT40 TDP1 CPT: 1%; IL-1B inflam inh: -18; TDP1 cell noCPT: inconclusive

How did CC(C)N1CCN(Cc2ccc(-c3ccccc3)cc2)CC1CCO (stereo unspecified) do in these assays?
ELG1 DNA repair: -5%; HT1080NT lethal: inconclusive; HT1080 IDH1KD tx: inconclusive; DT40 TDP1 CPT: 2%; IL-1B inflam inh: -15; TDP1 cell noCPT: inconclusive

What do the screens show for `O=C(CNC(=O)c1ccco1)NNC(=O)c1n[nH]c(=O)c2ccccc12`?
ELG1 DNA repair: 1%; HT1080NT lethal: -1%; HT1080 IDH1KD tx: -9%; DT40 TDP1 CPT: 4%; IL-1B inflam inh: 17; TDP1 cell noCPT: 1%

What do the screens show for `O=C(CN1CCCC1)Nc1cccc(Cl)c1Cl`?
ELG1 DNA repair: -14%; HT1080NT lethal: 4%; HT1080 IDH1KD tx: 0%; DT40 TDP1 CPT: 8%; IL-1B inflam inh: 5; TDP1 cell noCPT: -9%

How did COCOc1cccc(CN2CCC2(C)C(=O)Nc2ccc(OC)c(OC)c2)c1 (stereo unspecified) do in these assays?
HT1080NT lethal: -10%; HT1080 IDH1KD tx: 20%; DT40 TDP1 CPT: 16µM*; IL-1B inflam inh: -8; TDP1 cell noCPT: 23µM*

How did COc1ccc(/C=C/c2cc(C(=O)O)c3ccccc3n2)cc1 do in these assays?
ELG1 DNA repair: inconclusive; HT1080NT lethal: -18%; HT1080 IDH1KD tx: inconclusive; DT40 TDP1 CPT: 10µM*; IL-1B inflam inh: 17; TDP1 cell noCPT: 15µM*
